# IMPase cell inh = qHTS Assay for Identifying the Cell-Membrane Permeable IMPase Inhibitors. CHO-M1 cells, IP1 accumulation, HTRF TR-FRET ratio. AID 901, 2007. 120,000 tested, under 10 active. Inositol monophosphatase 1 (Rattus norvegicus), P97697. inhibition (IP1 accumulation), % at 46.1 µM; active means well fitted curve in the direction sought with a large enough effect in the signal ratio, not every such curve was filed as active; inconclusive means small, poorly fitted or top-dose-only effect, or a change in a side signal; inactive means no such curve, though single readings can be large or run the other way; the % refers to the signal ratio;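 further: cells stimulated with carbachol in lithium chloride buffer; plate controls were DMSO basal wells for no effect and reference inhibitor wells for full effect; higher means more IMPase inhibition seen as more IP1 and lower FRET ratio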
# Target sequence (P97697 whole entry, looked up): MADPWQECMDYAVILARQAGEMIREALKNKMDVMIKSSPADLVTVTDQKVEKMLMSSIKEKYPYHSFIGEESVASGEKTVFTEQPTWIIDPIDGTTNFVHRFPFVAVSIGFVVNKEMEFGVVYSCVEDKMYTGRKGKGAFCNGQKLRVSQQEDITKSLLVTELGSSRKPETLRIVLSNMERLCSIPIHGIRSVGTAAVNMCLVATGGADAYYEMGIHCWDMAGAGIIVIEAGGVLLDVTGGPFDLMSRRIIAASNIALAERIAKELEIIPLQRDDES
#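 CHO-M1 cells (CHO stably expressing M1 receptor), compound up to 46 uM final, stimulated with carbachol (50 uM as added) in buffer with 50mM LiCl, pH 7.4, 30 min at 37C. Cytosolic IP1 read by TR-FRET; AC50 from Hill fits.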
# ALDH1A1 block = qHTS Assay for Inhibitors of Aldehyde Dehydrogenase 1 (ALDH1A1); Purified ALDH1A1, NADH fluorescence, propionaldehyde substrate; Potency, µM (titrated, usually from 75.3 µM), inactives show top-dose activity, negative = inhibition, hits mostly inhibitors; Aldehyde dehydrogenase 1A1 (Homo sapiens), P00352; AID 1030, 2008; actives 7.3% (n = 220,000);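 further: potency means the concentration at half of the fitted maximal effect; plate controls were no enzyme wells and a reference inhibitor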
# HPGD inh = qHTS Assay for Inhibitors of HPGD (15-Hydroxyprostaglandin Dehydrogenase) | purified HPGD, NADH fluorescence kinetic, PGE2 substrate | Potency, µM, without a hit: top-dose activity change, negative = inhibition, usual class: inhibitors | actives 4.3% (n = 150,000) | AID 894, 2007; further: potency means the concentration at half of the fitted maximal effect
# Target sequence (P15428 whole entry, looked up): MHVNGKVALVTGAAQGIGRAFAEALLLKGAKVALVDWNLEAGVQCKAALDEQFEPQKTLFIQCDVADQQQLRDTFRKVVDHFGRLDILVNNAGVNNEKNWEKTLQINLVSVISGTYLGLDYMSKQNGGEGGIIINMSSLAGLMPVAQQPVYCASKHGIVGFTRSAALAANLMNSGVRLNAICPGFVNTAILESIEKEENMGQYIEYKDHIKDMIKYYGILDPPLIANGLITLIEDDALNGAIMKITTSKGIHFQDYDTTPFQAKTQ
#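 NADH formation kinetics: reaction with 30 uM PGE2 and 1 mM NAD+ (final), 20 nM enzyme, Tris-HCl pH 8 with Tween 20, after 15 min compound preincubation at room temperature. Fluorescence change, last versus first of five reads.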
# The depositor's hits bear a star; ? = inconclusive; nt = not tested or not shown; [ ] = another dose, or the depositor's remark. Only some compounds are listed: those with a hit (about 9% of all), similar ones and a draw of the others. Unless noted, the call rests on the fitted dose curve; in most records, active means well fitted inhibition curve with a large enough effect (not every such curve was filed as active); inconclusive means small, poorly fitted or top-dose-only effect, or another doubt; inactive means no such curve, though single readings can be large or run the other way. Unless noted, on the % scale 0 is the no-effect control and ±100 the full control effect.
SMILES,IMPase cell inh,ALDH1A1 block,HPGD inh
CCOc1ccc(Nc2nc(NCCN3CCOCC3)nc(OC)n2)cc1,7,2%,?
COc1cccc(CSc2nc3cc4c(cc3cc2C)OCCO4)c1,nt,5%,-18%
CC(C)C1S/C(=N/N=C/c2ccco2)NC1=O (stereo not given),4,nt,13µM*
CSC1=NCCN1C(=O)c1ccc(C)cc1,nt,-3%,nt
CC1(C)CCC[C@@]2(C)C1CC[C@@](C)(O)[C@@H]2CC[C@@](C)(O)C1CO1 (stereo not given in full),nt,?,-5%
Cc1cc(OC(=O)c2ccc3ccccc3c2)c([N+](=O)[O-])c(=O)[nH]1,nt,5%,nt
CCOC(=O)c1ccc[n+](C(C)C(=O)c2ccc(-c3ccccc3)cc2)c1 (stereo not given),nt,5.6µM*,-9%
O=C(COC(=O)CN1C(=O)c2ccccc2C1=O)Nc1ccc(S(=O)(=O)N2CCCC2)cc1,4,?,-2%
CCn1c(C)cc(C=C2C(=O)c3ccccc3C2=O)c1C,nt,11µM*,nt
CC(=O)c1sc(N/N=C\c2cccc(Br)c2)nc1C,nt,25µM*,28µM*
COc1ccc(NC(=O)CSc2nnc(CNc3ccc(F)cc3)o2)c(OC)c1,5,-12%,-15%
CCCOc1ccc(C(=O)Nc2ccc3oc(-c4ccncc4)nc3c2)cc1,-12,nt,nt
Cc1ccc(N2C(=O)CSCC2=O)cc1,8,2%,-10%
N#C/C(=C\C1=C(N2CCOCC2)C(=C\c2ccc(Cl)cc2)/CC1)C(=O)Nc1ccccc1F,nt,-2%,-21%
Cc1ccc2nc(-c3ccc(Cl)s3)c(Nc3ccc4c(c3)OCCO4)n2c1,-4,nt,nt
O=C(CSc1ccc(-c2ccco2)nn1)NCCc1ccccc1,nt,7.1µM*,nt
CN1CCc2cc(O)c(O)cc2[C@H](c2ccccc2)C1,2,nt,nt
CC(C)c1ccc(C(=O)N2CCCN(C(=O)c3ccc(C(C)C)cc3)CC2)cc1,nt,7.9µM*,-5%
C=C1CC[C@@H]2O[C@@]2(C)CC[C@H]2[C@H]1CC2(C)C,-2,-10%,-3%
CC(=O)Nc1ccc2c(c1)OCCO2,3,-13%,-8%
O=C(O)c1cc(N/N=C/c2ccc(N3CCOCC3)s2)ccc1Cl,nt,2.8µM*,?
Clc1ccccc1OCc1nn2c(-c3ccncc3)nnc2s1,1,?,4µM*
NC(=O)N/N=C/c1ccccc1OCC(=O)NCc1ccccc1,nt,-3%,-2%
O=C(CSc1nnc2ccccn12)NC(=O)Cc1ccccc1,nt,14%,nt
O=C(C[n+]1ccccc1)N1c2ccccc2Sc2ccccc21,nt,3.2µM*,nt
SMILES,IMPase cell inh,ALDH1A1 block,HPGD inh
O=c1[nH]n2c(=O)c3c([nH]c2c1N=Nc1cccc(Cl)c1)CCCC3,16,-2%,16µM*
COc1cc(NC(=S)NCCc2ccc(S(N)(=O)=O)cc2)c(OC)cc1Cl,nt,11µM*,nt
COc1ccc(C2=CC(c3cc(OC)c(OC)c(OC)c3)NC(=S)N2)cc1 (stereo not given),2,-14%,-17%
CN(C)CCCNC(=O)c1ccc(Cc2nc3ccccc3[nH]2)cc1,nt,2%,-10%
COC(=O)[C@H]1CC=C[C@H]2CCN(Cc3ccc(Cl)c(Cl)c3)C(=O)[C@@H]12,nt,?,-12%
Cn1c(=O)n(C)c2cc(N3CCOCC3)c(NC(=O)c3ccc(Cl)cc3)cc21,-5,nt,nt
CC(C)(C)N1C(=O)[C@H]2[C@@H]3[C@H](O)[C@H](O)CC(=O)[C@H]3CC[C@H]2C1=O,nt,7%[13.5 µM],nt
Cc1ccc(C(=O)N/C(=C\c2ccco2)C(=O)NCCCn2ccnc2)cc1C,-1,25µM*,-28%
O=C(CSc1ncccn1)NN=C1CCCCCCC1,5,4%,-1%
COc1ccccc1C(=O)NC1(C(F)(F)F)C(=O)Nc2c1c(=O)[nH]c(=O)n2CCc1ccccc1 (stereo not given),-12,nt,nt
COC(=O)C1=C(C(=O)c2ccccc2)C(c2ccc(O)c(OC)c2)n2nnnc2N1 (stereo not given),4,9%,-5%
CC12CCC(C(=O)NCc3ccccc3)(OC1=O)C2(C)C (stereo not given),4,-13%,-13%
CC1CCc2c(sc(NC(=O)c3ccc(Cn4cc([N+](=O)[O-])cn4)o3)c2C#N)C1 (stereo not given),-2,25µM*,-22%
O=C(O)[C@@H]1[C@@H](C(=O)O)[C@@]23CCCC2=C2CC[C@@]3(C(=O)O)[C@@]3(C(=O)O)C[C@@]213,nt,3%[13.5 µM],-8%
Cc1ccc(-c2c[n+](CC(=O)Nc3cc(=O)n(C)c(=O)n3C)c3n2CCC3)cc1,nt,7%,-7%
CC(CNC(=O)C(C)(C)C)NC(=O)C(C)(C)C (stereo not given),nt,15%,0%
S=C(Nc1ccccc1Cl)Nc1ccc(Cl)cc1Cl,-5,?,-25%
COc1ccc(/C=C/C(=O)c2ccc(OC)cc2OC)c(OC)c1,nt,2%,nt
Cc1oc(/N=C/c2ccccc2O)c(C#N)c1C,1,?,-20%
Cc1ccc(-c2nc(-c3ccccc3)no2)c(Cl)c1,-1,8%,40µM*
O=C(O)c1cc2ccccc2c(S(=O)(=O)O)c1O,nt,10%[13.5 µM],-14%
Cc1ccc(C(=O)OCc2c(C)noc2C)cc1NC(=O)c1ccco1,nt,-8%,nt
CCc1nnc(NC(=O)C2CCCCC2)s1,-1,25µM*,?
O=C(NC1CCCCC1)N1CCN(S(=O)(=O)c2ccc(F)cc2)CC1,nt,6%,nt
COC(=O)c1ccccc1NC(=O)CN1C(=O)COc2ccc(Cl)cc21,7,nt,nt
SMILES,IMPase cell inh,ALDH1A1 block,HPGD inh
COC(=O)c1cc(NC(=O)C2CC=CCC2C(=O)O)cc(C(=O)OC)c1 (stereo not given),4,13µM*,-7%
COc1ccc(C(=O)NNC(=O)CSc2nnc(-c3cccnc3)o2)cc1,nt,-6%,nt
CO[C@@H](CCO)C[C@H]1O[C@H](C(=O)OC(C)C)CC[C@@H]1C,nt,16%,-11%
CCCC(O)(CCC)C(=O)NN(C(=O)CCl)c1ccccc1,3,25µM*,-10%
CCOC(=O)C(Cc1ccc(OC)c([N+](=O)[O-])c1)NC(=O)CCC(=O)Nc1ccc(OC)cc1 (stereo not given),nt,4.5µM*,nt
CCOc1ccc2nc(SCC(=O)c3cccs3)sc2c1,-1,13µM*,5µM*
O=C(N/N=C/c1ccc([N+](=O)[O-])o1)c1ccncc1,nt,-4%,nt
Nn1cc(-c2ccccc2)nc1SCC(=O)Nc1ccc2c(c1)OCO2,-7,1.4µM*,-17%
Cc1ccccc1NC(=S)NCc1ccc2c(c1)OCO2,9,-8%,?
O=C(Oc1ccc2c(-c3ccccc3)cc(=O)oc2c1)C1CCCCC1,-3,2.2µM*,?
Cc1nn(Cc2ccccc2Cl)c2sc(C(=O)NC(C)(C)C)cc12,7,-6%,-17%
COc1ccc(Cl)cc1NC(=O)Cn1nc(C(F)(F)F)c2c1CCCC2,-3,nt,nt
CCN1C(=O)c2ccccc2S(=O)c2ccc(C(=O)NCCCN3CCCC3=O)cc21 (stereo not given),6,5%,-10%
CC(C)(C)c1ccccc1NC(=O)c1cnn2c(C(F)F)cc(-c3ccccc3)nc12,3,nt,nt
CC1=NN(c2ccccc2)C(=O)/C1=C/c1c(O)n(-c2ccc(F)c(Cl)c2)[nH]c1=O,nt,14µM*,-28%

# High-throughput results deposited in PubChem BioAssay by National Center for Advancing Translational Sciences (NCATS).
